Screening results deposited in PubChem by National Center for Advancing Translational Sciences (NCATS).
Rows were chosen to be rich in hits. Some 20% of all compounds tested hit in one or more screens of this group.
Shiga inhibitor = blocks Shiga toxin action in Vero cells | Vero cells, Shiga toxin protein synthesis inhibition reporter | inhibition, % at 38.7 µM | 290,000 tested, 9.2% active | AID 2315; in the data active = inhibition mostly above about 28%, no sharp cut-off; inactive = mostly below about 43%; note: 0% is about no effect
HCMV antiviral = blocks human cytomegalovirus replication | AID 1259415 | HFF cells, HCMV-luciferase reporter, 72 h; stronger effect = lower value | activity change, negative = inhibition, % at 57.5 µM | 410,000 tested, 4.5% active; in the data active = activity change below about -60%; inconclusive = no clear call, values can overlap the other calls; inactive = above about -39%; note: % is set by controls: 0 for no effect and ±100 for the full control effect
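HFF cells seeded 16 h at 37C, treated with compounds, infected with luciferase-reporter HCMV at MOI 1 PFU/cell; luciferase read at 72 h post infection, normalized to buffer-only and Salinomycin controls.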
Pf growth 48h = P. falciparum growth inhibition at 48 hours (one generation); Potency, µM (top dose mostly 28.7 µM), without a hit: top-dose activity change, negative = inhibition, actives largely listed as inhibitors; 310,000 tested, 5.9% active; P. falciparum luciferase growth in erythrocytes, 48 h; note: potency is the fitted concentration of half-maximal effect; % is set by controls: 0 for no effect and ±100 for the full control effect
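In quantitative HTS format, infected erythrocytes bearing luciferase-reporter parasites were treated for a single generation at 37 C. Luminescence after adding detection reagent served as the growth measure.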
Pf growth 96h = P. falciparum growth inhibition at 96 hour, primary screen for plastid delayed-death inhibitors. Potency, µM (highest dose often 28.7 µM), without a hit: top-dose activity change, negative = inhibition, actives largely listed as inhibitors. P. falciparum luciferase reporter growth, 96 h. AID 504834. 320,000 tested, 6.9% active; note: potency is the fitted concentration of half-maximal effect; % is set by controls: 0 for no effect and ±100 for the full control effect
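Plates of compound plus infected erythrocytes (2% hematocrit, 0.05% parasitemia final) incubate 96 hours, 37 C, 5% CO2. Detection reagent added; reduced luminescence from the parasites' luciferase reporter flags inhibition.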
CHX counter = affects cycloheximide protein synthesis inhibition readout, counter-screen; max response, %; cell reporter, cycloheximide protein synthesis inhibition counterscreen; AID 2314; 300,000 tested, 12% active; in the data active = max response mostly above about 13%, no sharp cut-off; inactive = mostly below about 14%; note: read at 38.3 µM for the half of the compounds with a filed dose; 0% is about no effect
The depositor's hits bear a star; i = inactive; ? = inconclusive; · = no result given; ! = not active in a repeat. Unless noted, calls come from the whole dose curve; as a rule, active = well fitted inhibition curve with a large enough effect; inconclusive = small, poorly fitted or top-dose-only effect, or another doubt; inactive = no such curve, though single readings can be large or run the other way.

SMILES | Shiga inhibitor | HCMV antiviral | Pf growth 48h | Pf growth 96h | CHX counter
FC(F)(F)c1cccc(-c2n[nH]c3ccnc(-c4ccsc4)c23)c1 | · | -60.2* | · | · | ·
COc1ccc2c(c1)C(=O)c1ccccc1CO2 | 116.8* | 87.0 | · | ? | 53.4*
Cc1ccccc1C(=O)N1CCC(n2nccc2NC(=O)CCOc2ccccc2)CC1 | 36.6 | 14.0 | ? | ? | 20.7
COc1ccc2ccccc2c1/C=N/NC(=O)c1cccc(Br)c1 | 13.3 | -67.3* | 6.3% | 54.3% | 4.9
COC(=O)[C@H](Cc1ccc(O)cc1)NC(=O)Cn1cnc2c(NCc3ccccc3)ncnc21 | · | -8.8 | · | · | ·
Cc1nnc(NC(=O)c2ccncc2)s1 | -7.7 | -18.1 | · | ? | -3.1
CC(C)(C)c1csc(NNC(=O)c2ccc(Br)cc2)n1 | 93.9* | -97.3* | 2.94µM* | ? | 39.9*
Cc1ccccc1Cn1nnc2c(=O)[nH]c(C3CCN(C(=O)c4ccccc4)CC3)nc21 | · | -9.3 | · | · | ·
COc1ccc(NC(=S)NCCc2ccccc2)c(C)c1 | 1.0 | 20.0 | ? | 14.7µM* | 8.9
CN(/N=C/c1ccc(Cl)cc1Cl)c1ncc(Cl)cc1C(F)(F)F | -11.2 | 12.1 | ? | -7.9% | 1.1
Cc1nnsc1C(=O)N/N=C/c1ccccc1 | 4.4 | -9.1 | 6.7% | ? | 3.6
CCC1CC=CC2C1C(=O)N(Cc1ccccc1)C2c1ccc(OC)c(Cl)c1 (stereo not given) | -1.8 | · | · | · | 5.9
Cc1ccc(CNS(=O)(=O)c2ccc3c(c2)n(C)c(=O)n3C)cc1 | 1.7 | -66.0* | 29.9% | 19.7% | -1.0
COc1ccccc1Nc1nc2ccccc2n2cnnc12 | 27.6 | -1.9 | 34.8% | 10.5% | -2.3
O=C(Nc1cccc2cccnc12)c1ccc(Br)o1 | 17.6 | 50.5 | 28.4% | · | 25.5*
COc1ccc(S(=O)(=O)N(CC(=O)NCc2ccccc2OC)c2ccc(C)cc2)cc1 | · | -67.6* | · | · | ·
COc1cccc(-c2csc(NC(C)=O)n2)c1 | 87.3* | 30.7 | 44.4% | 15.6% | 47.1*
Cc1nn(CC(=O)NCCCN2CCCCC2)c(=O)c2cc(-c3ccccc3)nn12 | -6.7 | 8.7 | 17.1% | 4.15µM* | -1.9
Cc1noc(NS(=O)(=O)c2ccc(NC(=O)/C=C/c3ccc(Br)cc3)cc2)c1C | -4.7 | 12.0 | 9.3% | ? | -0.5
CNC(=O)NNC(=O)c1csc(Cc2c(Cl)sc3ccc(Cl)cc23)n1 | -4.1 | -21.5 | 72.5% | 6.9% | -1.5
C/C(=N\Nc1cccc2cccnc12)c1ccccn1 | 29.8 | 195.5 | i | i | 31.7
COc1ccc(/C=C/C(=O)c2c(OC)cc(O)cc2OC)cc1 | 65.2* | · | · | · | 36.2*
O=C(CSc1nc2c(cnn2-c2ccc(F)cc2)c(=O)[nH]1)N1CCCc2ccccc21 | -30.6 | 25.6 | 27.3% | ? | -5.5
COc1ccccc1NC(=O)Cn1c(=O)n(CCC(=O)NCC2CCCO2)c(=O)c2cc(OC)c(OC)cc21 (stereo not given) | · | 4.9 | · | · | ·
O=C(Nc1ccc(-c2nc3ccccc3[nH]2)cc1)c1ccccc1NS(=O)(=O)c1ccc(F)cc1 | 20.2 | 40.7 | 37.1% | 8.3% | 12.1
SMILES | Shiga inhibitor | HCMV antiviral | Pf growth 48h | Pf growth 96h | CHX counter
CCCCc1c(C)nc(N2CCCC2)[nH]c1=O | 19.5 | 22.4 | 6.57µM* | 4.65µM* | 2.5
CCOC(=O)c1sc(NC(=O)c2cccs2)cc1C | 141.4* | 20.7 | 1.4% | · | 31.7*
Cc1ccccc1OCC(=O)NNC(=O)c1cc(S(=O)(=O)N2CCOCC2)ccc1N1CCCC1 | · | -22.1 | ? | 18.6% | ·
O=C(CCC(=O)N1CCN(c2ccccn2)CC1)c1ccc(Cl)s1 | · | ? | -27.8% | -28.0% | ·
O=[N+]([O-])c1cccc(-c2c[n+]3c(n2-c2ccccc2)SCC3)c1 | -7.1 | -29.8 | 1.04µM* | 1.04µM* | 1.2
COc1ccc(OC)c(S(=O)(=O)NCc2cccn2Cc2cccc(C)c2)c1 | · | -6.1 | · | · | ·
O=C(NCc1ccncc1)[C@@H]1CCCN1C(=O)[C@@H]1CCCN1C(=O)c1ccccc1 | · | -4.1 | · | · | ·
CCOC(=O)c1cn(CC)c2ccc(S(=O)(=O)N3CC(C)CC(C)C3)cc2c1=O (stereo not given) | -8.4 | -14.1 | 2.0% | 68.7% | -3.7
O=C(Cn1cnc2ccccc21)c1ccc(Br)cc1 | 23.6 | -34.1 | ? | 17.8% | 21.5*
O=C(Nc1cccc(NC(=O)c2ccco2)c1)c1ccc2c(c1)OCO2 | 22.0 | 0.9 | 10.9% | -11.9% | 10.1
O=C(Cn1cnc2c(nnn2Cc2ccccc2)c1=O)Nc1ccc2c(c1)OCCO2 | -25.2 | -15.3 | 3.8% | 2.7% | 1.2
COc1cc(OC)c2cc(C(=O)N/N=C/c3cccc(OC)c3O)[nH]c2c1 | 7.2 | -103.8* | ? | ? | -1.8
Cc1ccc(NC(=O)c2ccccc2N2C(=O)C3C4C=CC(C5CC45)C3C2=O)cc1C (stereo not given) | 4.8 | -3.7 | ? | 9.28µM* | -1.5
O=C(COCc1cc(-c2cccs2)on1)Nc1cccc(O)c1 | · | 6.1 | · | · | ·
CCOC(=O)c1c(NC(=O)COC(=O)CCOc2ccccc2C)sc(C(=O)NC)c1C | · | 41.3 | -4.4% | -13.0% | ·
O=C1c2cccc3cccc(c23)C(=O)N1c1nccs1 | 19.5 | -22.2 | 19.1% | -26.1% | 3.7
COc1cc2c(c(OC)c1OC)-c1ccc(NC(=O)c3ccccc3)c(=O)cc1[C@@H](NC(C)=O)CC2 | -17.1 | -88.5* | 9.28µM* | ? | 1.1
COc1ccc(OCc2nc(N)nc(Nc3ccccc3OC)n2)cc1 | 11.2 | ? | 1.0% | 8.0% | 6.7
Cc1ccccc1CNC(=O)c1ccc2sc([C@H]3C[C@H](O)[C@@H](CO)O3)nc2c1 | · | 67.6 | · | · | ·
CCCn1nnc(NC(=O)Cc2ccc(Cl)cc2)n1 | 17.2 | 17.9 | -1.8% | -21.8% | -1.8
CCN(CC)CCn1c2c(c(SCC(=O)Nc3ccc(F)c(F)c3)nc1=O)CCC2 | · | -20.3 | ? | ? | ·
CN(C)C=NC1=NN(c2cccc(C(F)(F)F)c2)CC1 | 43.5* | 54.8 | 14.4% | ? | 43.0*
CCCCc1nc2ccccc2c(N)c1CCC (tested in a mixture with another compound) | -1.1 | -67.8* | 9.28µM* | ? | -3.2
CN(C)S(=O)(=O)N1CCCC(C(=O)c2ccc(-c3ccccc3)c(F)c2)C1 (stereo not given) | 34.7* | -39.8 | ? | 26.1% | 14.8*
CNC(=O)CSc1ncnc2c1cnn2-c1ccccc1 | 69.2* | -24.5 | 79.4% | 44.9% | 35.0*
Cc1ccc(NC(=O)CSc2nc(-c3ccc(C(C)(C)C)cc3)nc3cc(=O)[nH]n23)cc1C | · | -2.0 | · | · | ·
